Active and inactive are the calls of the source.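 Rule for the calls: active = Inhibition of the Kir2.1 potassium channel over 30% at some tested dose, plus a fitted dose response curve; inactive = no Kir2.1 inhibition at any dose, or no curve fitted.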
The compounds below were run against Inward rectifier potassium channel 2 (Mus musculus) (UniProt P35561) (assay: Kir2.1 channel inhibition, specificity check, SAR follow-up, selectivity assay for KCNK9 inhibitor project, cell-based, FluxOR thallium flux, CRC round 2 (AID 540321)). Settings: Kir2.1-expressing cells; series mostly up to 30 µM.
Sequence of Inward rectifier potassium channel 2 (Mus musculus) (P35561 whole entry, looked up): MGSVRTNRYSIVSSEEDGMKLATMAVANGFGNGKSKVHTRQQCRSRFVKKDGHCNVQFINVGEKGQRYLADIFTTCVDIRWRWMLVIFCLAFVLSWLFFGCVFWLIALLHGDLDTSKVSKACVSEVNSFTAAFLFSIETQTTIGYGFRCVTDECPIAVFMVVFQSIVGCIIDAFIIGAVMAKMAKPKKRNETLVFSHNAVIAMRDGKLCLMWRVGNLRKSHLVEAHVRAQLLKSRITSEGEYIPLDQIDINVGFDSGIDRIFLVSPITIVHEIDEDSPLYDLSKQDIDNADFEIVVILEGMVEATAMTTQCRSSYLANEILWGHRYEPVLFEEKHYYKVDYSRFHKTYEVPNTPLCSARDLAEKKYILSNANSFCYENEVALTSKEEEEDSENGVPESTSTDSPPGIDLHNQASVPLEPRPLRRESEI

Row | Structure (SMILES) | outcome
1 | CCOc1ccccc1NC(=O)c1cccc(NC(=O)c2ccc(Cl)cc2)c1 | inactive
2 | CC(C1CC2CCC1C2)n1c(-c2ccsc2)n[nH]c1=S (stereo not drawn) | inactive
3 | Cc1ccccc1C(=O)Nc1cccc(NC(=O)c2ccccc2)c1 | inactive
4 | COc1cccc(C(=O)Nc2cccc(NC(=O)c3ccccc3)c2)c1 | inactive
5 | O=C(Nc1cccc(NC(=O)c2ccoc2)c1)c1ccccc1 | inactive
6 | COc1ccccc1C(=O)Nc1cccc(NC(=O)c2ccccc2OC)c1 | inactive
7 | CCOc1ccccc1NC(=O)c1cccc(NC(=O)c2cccc(OC)c2)c1 | inactive
8 | CCOc1ccccc1NC(=O)c1cccc(NC(=O)c2ccc(C)cc2)c1 | inactive
9 | COc1ccc(C(=O)Nc2cccc(NC(=O)c3cccc(C)c3)c2)cc1 | inactive
10 | CC(C1CC2CCC1C2)n1c(-c2ccccc2)n[nH]c1=S (stereo not drawn) | inactive
11 | COc1ccccc1NC(=O)c1cccc(NC(=O)c2ccccc2C(F)(F)F)c1 | inactive
12 | COc1ccccc1C(=O)Nc1cccc(NC(=O)c2ccccc2C(C)C)c1 | inactive
13 | Cc1ccc(-c2n[nH]c(=S)n2C(C)C2CC3CCC2C3)cc1 (stereo not drawn) | inactive
14 | Cc1cccc(C(=O)Nc2cccc(NC(=O)c3ccc(N(C)C)cc3)c2)c1 | inactive
15 | Cc1cccc(C(=O)Nc2cccc(NC(=O)c3ccccc3Cl)c2)c1 | inactive
16 | CCOc1cccc(NC(=O)c2cccc(NC(=O)C3CCCC3)c2)c1 | inactive
17 | O=C(Nc1cccc(NC(=O)c2ccccc2)c1)c1ccccc1 | inactive
18 | O=C(Nc1cccc(NC(=O)c2ccsc2)c1)c1ccccc1 | inactive

From PubChem BioAssay AID540321 (Johns Hopkins Ion Channel Center, 2011)
